According to ChEMBL document CHEMBL3988442, “University of Dundee, Small-Polar-MMV Screening Library” (2021):
In all, about 38,000 compounds went through this assay and about 1,200 (3.2%) showed an effect of 50% or more. The median lay at about -58%. The sample holds strong results, similar compounds and a random draw of the others, so the mix is not that of the screen.

What follows are molecules tested on Plasmodium falciparum (assay: Calibr Malaria Delayed Death Assay SOP). Conditions: concentration 4.99e-06 (unit not given; other assays of the set use mol/L).
Format: functional, organism-based
Design: scale not given: in the data most compounds retested in dose-response had high values

| Compound | Percent Effect [%] |
| --- | --- |
| Cl.O=C1CC2(CCNCC2)C(=O)N1Cc1ccc(F)cc1 | -53.59 |
| CNc1cc(C)nc(NCc2cc(C)cc3c(C)c(C)[nH]c23)n1 | 91.83 |
| Cc1cccc(CN2C[C@H]3CCC[C@@]3(COCc3csc(C)n3)C2)n1.O=C(O)C(F)(F)F.O=C(O)C(F)(F)F | 81.41 |
| CCn1cc(NC(=O)NCC(C)N(C)C)cn1 (stereo not drawn) | -90.57 |
| O=S(=O)(NCc1ccc(S(=O)(=O)N2CCCC2)s1)c1ccc(Cl)cc1 | -58.72 |
| Cc1nc(CC2CCN(C(=O)C(c3ccccc3C)N(C)C)CC2)no1 (stereo not drawn) | -27.12 |
| C1CCC(CO[C@@H]2CC[C@H]3[C@H]2OCCN3CC2CCOCC2)C1.O=C(O)C(F)(F)F | -55.18 |
| Cc1ccc(N2CCC3(CCN(Cc4nccs4)CC3)CC2)nn1 | -7.428 |
| CS(=O)(=O)NCc1nnc2n1CCN(Cc1nccs1)C2 | -79.56 |
| CNS(=O)(=O)c1cccc(CNC(=O)CCc2ccsc2)c1 | -45.32 |
| CCOc1cc(CN(C)CCCO)ccc1OC(F)F | -85.19 |
| CC(=O)N1CCN(CCNS(=O)(=O)c2cccc(F)c2)CC1 | -79.38 |
| COc1ccccc1C1(CNc2cn[nH]c(=O)c2Cl)CCOCC1 | -35.38 |
| CCc1c(C)sc2ncnc(N3CCN(C4CCOCC4)CC3)c12 | 31.3 |
| CS(=O)(=O)CCOc1nc(-c2ccccc2Cl)no1 | -35.46 |
| O=C(O)C(F)(F)F.O=C(O)C(F)(F)F.c1cc(CN2CC[C@H]3CO[C@H](CN4CCOCC4)[C@H]3C2)cs1 | -2.124 |
| CC(C)(C)C(=O)NCCNCc1ccc(Cl)c2cccnc12 | 76.99 |
| Cc1ccc(-n2ncc3c2CCCC3N)cc1C (stereo not drawn) | 5.746 |
| COc1c(CNCCc2c[nH]c3ccccc23)c(C)nn1C | -66.3 |
| COCCCN(C)c1nc(-c2ccncc2)nc2c1CCN(C(C)=O)C2 | -86.15 |

| Compound | Percent Effect [%] |
| --- | --- |
| CN(Cc1ccsc1)C(=O)CNC(=O)N1CCc2ccccc2C1 | -30.75 |
| O=C(NCCNC(=O)c1ccc(Br)cc1)c1ccc(O)cc1 | 27.41 |
| N#Cc1cccc(OCCN2CCC(C(=O)N3CCOCC3)CC2)c1 | -57.78 |
| COCCC1(CNC(=O)Nc2ccnc(C)c2)CCCC1 | 72.21 |
| COc1ccc2ccccc2c1CNCC1CCS(=O)(=O)C1.Cl (stereo not drawn) | 66.1 |
| CNc1cc(C)nc(N2C[C@H](C3CC3)[C@@H](N)C2)n1 | 87.7 |
| COc1ccc(C(C(=O)O)N(C)CCN2CCOCC2)c(C)c1 (stereo not drawn) | -92.34 |
| CC1CN(C)c2ccccc2CN1C(=O)c1cc(C#N)cn1C (stereo not drawn) | -35.84 |
| O=C(NCCN1CCC(c2cccs2)CC1)Nc1cccs1 | 62.79 |
| COc1ccc2c(c1)OCC(CNC(=O)c1cc(C(C)C)on1)C2 (stereo not drawn) | -29.19 |
| Cn1ccnc1CN1CCC2(CC1)CN(c1ccccn1)CCO2.O=C(O)C(F)(F)F.O=C(O)C(F)(F)F | -263.3 |
| O=C(NCCNC1CCN(c2nccs2)CC1)c1cccs1 | -27.34 |
| O=C(c1ccc(F)c(F)c1)N1CCCC1CN1CCCC1 (stereo not drawn) | -45.59 |
| CC(C)C1SCC(=O)Nc2c1cnn2-c1ccc(Cl)cc1F (stereo not drawn) | -28.94 |
| CC(C)OCCCNC(=O)NCc1cccc(-n2ccnc2)c1 | -80.58 |
| Cn1cc(CN2CCCC3(COCCN(Cc4c[nH]nn4)C3)C2)cn1.O=C(O)C(F)(F)F.O=C(O)C(F)(F)F (stereo not drawn) | -58.09 |
| CCOCC(O)CN1CCN(C(=O)c2ccccc2Cl)CC1 (stereo not drawn) | -98.46 |
| CN(CCCc1cc(-c2ccc(F)cc2)n[nH]1)C(=O)CCn1cncn1 | -232.6 |
| Cn1cc(C[C@H]2[C@H](O)CCN2Cc2ccc(F)cc2)cn1.O=C(O)C(F)(F)F | 1.719 |
| O=C(NCc1nnnn1-c1ccccc1)c1ccc(C2CCCO2)s1 (stereo not drawn) | -146 |

| Compound | Percent Effect [%] |
| --- | --- |
| CCn1ccnc1CN(C)C(=O)Cn1ccc2ccccc2c1=O | -48.52 |
| Cc1cc(CN2CCC(CNS(=O)(=O)c3ccc(Br)s3)CC2)c(C)o1 | 91.4 |
| Cc1cc(N2CCC(N(C)C(=O)c3cccs3)CC2)nc(C)n1 | -45.9 |
| O=C(O)C(F)(F)F.O=C(c1ccnnc1)N1C[C@@H]2C[C@@H](c3nc(C4CC4)cs3)O[C@@H]2C1 | -41.35 |
| Cn1cc(N2CC3(CCN(Cc4ccccc4)CC3)OCC2=O)cn1.O=C(O)C(F)(F)F | -75.76 |
| COCC1c2c(cnn2C)CCN1C(=O)c1cccn1C.O=C(O)C(F)(F)F (stereo not drawn) | -111.1 |
| CC(NCc1cccc(COC2CCCC2)c1)c1cnn(C)c1 (stereo not drawn) | 19.99 |
| CCNc1ncc2c(n1)CN(c1ccc(OC(F)(F)F)cc1)C2=O | 14.47 |
| Cc1noc(-c2ccnc(N3CCC(CN4CCOCC4)CC3)c2)n1 | -57.29 |
| COc1ncc(CN(CCN(C)C)Cc2ccc(C)s2)cn1 | -3.016 |
| Cc1ccc(C(=O)Nc2ccc3c(c2)N(C)CCN(C)C3)c(=O)[nH]1 | -25.5 |
| Cc1ccccc1CS(=O)(=O)NCCCN1CCCC1 | 22.31 |
| COCCCC1CCN([C@@H]2c3ccccc3C3(CCNCC3)[C@H]2O)CC1 | 36.42 |
| COc1cc(N2CC[C@H](O)[C@@H]2Cc2ccccc2)ncn1 | -143.1 |
| CN(Cc1cn(C2CCNCC2)nn1)CC1CCCO1 (stereo not drawn) | -84.49 |
| O=C(CC1CCCC1)N1C[C@@H]2CCN(c3cccnc3)C[C@@H]2C1.O=C(O)C(F)(F)F | -61.89 |
| CN(C)CCNC(=O)C1Cc2nc(-c3ccccc3)sc2N1CC1CC1.O=C(O)C(F)(F)F (stereo not drawn) | 89.72 |
| Fc1ccccc1OC1CCN(CCn2cc3ccccc3n2)CC1 | -71.75 |
